# According to paper PMC5540273 (PLoS ONE, 2017):
# Where two headings read alike, the source gives them in different places.
# Columns and labels:
# SgK110 = settings: concentration: 1 μM, replicates: in singlicate; n = 1
# TAK1 = system: T1, TAK1; settings: concentration: 1 μM, replicates: in singlicate; n = 1
# T1 construct: gene MAP3K7
# TAOK1 = settings: concentration: 1 μM, replicates: in singlicate; n = 1
# TAOK2 = settings: concentration: 1 μM, replicates: in singlicate; n = 1
# TAOK3 = settings: concentration: 1 μM, replicates: in singlicate; n = 1
# TBK1 = settings: concentration: 1 μM, replicates: in singlicate; n = 1
# TEC = settings: concentration: 1 μM, replicates: in singlicate; n = 1
# TESK1 = settings: concentration: 1 μM, replicates: in singlicate; n = 1
# TGFBR1 = settings: n = 1
# TGFBR2 = settings: concentration: 1 μM, replicates: in singlicate; n = 1
# TIE1 = settings: concentration: 1 μM, replicates: in singlicate; n = 1
# TIE2 = system: T2, TIE2; settings: concentration: 1 μM, replicates: in singlicate; n = 1
# T2 construct: gene TEK
# TLK1 = settings: concentration: 1 μM, replicates: in singlicate; n = 1
# TLK2 = settings: concentration: 1 μM, replicates: in singlicate; n = 1
# TNIK = settings: concentration: 1 μM, replicates: in singlicate; n = 1
# TNK1 = settings: concentration: 1 μM, replicates: in singlicate; n = 1
# TNK2 = settings: concentration: 1 μM, replicates: in singlicate; n = 1
# TNNI3K = settings: concentration: 1 μM, replicates: in singlicate; n = 1
# TRKA = system: T3, TRKA; settings: concentration: 1 μM, replicates: in singlicate; n = 1
# T3 construct: gene NTRK1
# TRKB = settings: concentration: 1 μM, replicates: in singlicate; n = 1
# [1] = concentration: 1 μM, replicates: in singlicate
# 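Note: KINOMEscan kinase panel screen.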
structure (smiles),measurement,setting,value
Nc1nccc2scc(-c3ccc4c(c3)CCN4C(=O)Cc3cc(F)ccc3F)c12 [GSK2587663],%Inh,SgK110,0%
same,%Inh,TAK1,0%
same,%Inh,TAOK1,0%
same,%Inh,TAOK2,0%
same,%Inh,TAOK3,0%
same,%Inh,TBK1,6%
same,%Inh,TEC,0%
same,%Inh,TESK1,18%
same,%Inh,TGFBR1; [1],19%
same,%Inh,TGFBR2,0%
same,%Inh,TIE1,54%
same,%Inh,TIE2,1%
same,%Inh,TLK1,4%
same,%Inh,TLK2,0%
same,%Inh,TNIK,0%
same,%Inh,TNK1,0%
same,%Inh,TNK2,23%
same,%Inh,TNNI3K,4%
same,%Inh,TRKA,0%
same,%Inh,TRKB,42%
Nc1nc(-c2cccnc2)c(-c2ccnc3ccccc23)s1 [GW684083],%Inh,SgK110,48%
same,%Inh,TAK1,1%
same,%Inh,TAOK1,0%
same,%Inh,TAOK2,0%
same,%Inh,TAOK3,0%
same,%Inh,TBK1,2%
same,%Inh,TEC,0%
same,%Inh,TESK1,0%
same,%Inh,TGFBR1; [1],5%
same,%Inh,TGFBR2,14%
same,%Inh,TIE1,6%
same,%Inh,TIE2,0%
same,%Inh,TLK1,0%
same,%Inh,TLK2,0%
same,%Inh,TNIK,81%
same,%Inh,TNK1,0%
same,%Inh,TNK2,18%
same,%Inh,TNNI3K,0%
same,%Inh,TRKA,59%
same,%Inh,TRKB,39%
Cl.O=S(=O)(c1cccc(F)c1)c1ccc(Nc2ncnc3cc(Br)sc23)cc1Cl [GSK306886],%Inh,SgK110,0%
same,%Inh,TAK1,0%
same,%Inh,TAOK1,0%
same,%Inh,TAOK2,0%
same,%Inh,TAOK3,0%
same,%Inh,TBK1,9%
same,%Inh,TEC,0%
same,%Inh,TESK1,0%
same,%Inh,TGFBR1; [1],7%
same,%Inh,TGFBR2,0%
same,%Inh,TIE1,0%
same,%Inh,TIE2,0%
same,%Inh,TLK1,19%
same,%Inh,TLK2,2%
same,%Inh,TNIK,0%
same,%Inh,TNK1,0%
same,%Inh,TNK2,21%
same,%Inh,TNNI3K,23%
same,%Inh,TRKA,0%
same,%Inh,TRKB,0%
Clc1cccc(-c2nc(Nc3ccncc3)c3ccccc3n2)c1 [GW873004],%Inh,SgK110,38%
same,%Inh,TAK1,0%
same,%Inh,TAOK1,0%
same,%Inh,TAOK2,4%
same,%Inh,TAOK3,0%
same,%Inh,TBK1,11%
same,%Inh,TEC,17%
same,%Inh,TESK1,19%
same,%Inh,TGFBR2,17%
same,%Inh,TIE1,0%
same,%Inh,TIE2,48%
same,%Inh,TLK1,0%
same,%Inh,TLK2,0%
same,%Inh,TNIK,0%
same,%Inh,TNK1,59%
same,%Inh,TNK2,40%
same,%Inh,TNNI3K,0%
same,%Inh,TRKA,0%
same,%Inh,TRKB,0%
C[C@H]1CC[C@@H](C(=O)Nc2ccccc2)CN1c1cc(-c2ccc3c(N)n[nH]c3c2)nc(N)n1 [GSK2283293],%Inh,SgK110,0%
same,%Inh,TAK1,0%
same,%Inh,TAOK1,0%
same,%Inh,TAOK2,0%
same,%Inh,TAOK3,0%
same,%Inh,TBK1,7%
same,%Inh,TEC,11%
same,%Inh,TESK1,26%
same,%Inh,TGFBR1; [1],14%
same,%Inh,TGFBR2,0%
same,%Inh,TIE1,26%
same,%Inh,TIE2,0%
same,%Inh,TLK1,4%
same,%Inh,TLK2,0%
same,%Inh,TNIK,0%
same,%Inh,TNK1,0%
same,%Inh,TNK2,17%
same,%Inh,TNNI3K,0%
same,%Inh,TRKA,0%
same,%Inh,TRKB,0%
Oc1ccc2ncnc(Nc3ccc(OCc4ccccc4)cc3)c2c1 [GI262866],%Inh,SgK110,0%
same,%Inh,TAK1,0%
same,%Inh,TAOK1,0%
same,%Inh,TAOK2,0%
same,%Inh,TAOK3,0%
same,%Inh,TBK1,0%
same,%Inh,TEC,0%
same,%Inh,TESK1,0%
same,%Inh,TGFBR1; [1],0%
same,%Inh,TGFBR2,0%
same,%Inh,TIE1,19%
same,%Inh,TIE2,0%
same,%Inh,TLK1,0%
same,%Inh,TLK2,0%
same,%Inh,TNIK,0%
same,%Inh,TNK1,0%
same,%Inh,TNK2,4%
same,%Inh,TNNI3K,77%
same,%Inh,TRKA,0%
same,%Inh,TRKB,0%
COc1ccc(-c2oc3ncnc(N)c3c2-c2ccc(OC)cc2)cc1 [SB-589132],%Inh,SgK110,0%
same,%Inh,TAK1,0%
same,%Inh,TAOK1,0%
same,%Inh,TAOK2,0%
same,%Inh,TAOK3,0%
same,%Inh,TBK1,0%
same,%Inh,TEC,15%
same,%Inh,TESK1,36%
same,%Inh,TGFBR1; [1],7%
same,%Inh,TGFBR2,12%
same,%Inh,TIE1,1%
same,%Inh,TIE2,9%
same,%Inh,TLK1,0%
same,%Inh,TLK2,0%
same,%Inh,TNIK,0%
same,%Inh,TNK1,45%
same,%Inh,TNK2,44%
same,%Inh,TNNI3K,50%
same,%Inh,TRKA,52%
same,%Inh,TRKB,74%
O=C(CCO)NCCn1ccc2ncnc(Nc3ccc(Oc4cccc(C(F)(F)F)c4)c(Cl)c3)c21,%Inh,SgK110,0%
same,%Inh,TAK1,0%
same,%Inh,TAOK1,0%
same,%Inh,TAOK2,10%
same,%Inh,TAOK3,0%
same,%Inh,TBK1,16%
same,%Inh,TEC,0%
same,%Inh,TESK1,6%
same,%Inh,TGFBR1; [1],0%
same,%Inh,TGFBR2,0%
same,%Inh,TIE1,0%
same,%Inh,TIE2,0%
same,%Inh,TLK1,0%
same,%Inh,TLK2,0%
same,%Inh,TNIK,0%
same,%Inh,TNK1,0%
same,%Inh,TNK2,0%
same,%Inh,TNNI3K,0%
same,%Inh,TRKA,0%
same,%Inh,TRKB,0%
FC(F)(F)c1ccc(-c2nn3ncccc3c2-c2ccnc(Nc3cccc(C(F)(F)F)c3)n2)cc1 [GW828205],%Inh,SgK110,23%
same,%Inh,TAK1,0%
same,%Inh,TAOK1,0%
same,%Inh,TAOK2,32%
same,%Inh,TAOK3,0%
same,%Inh,TBK1,51%
same,%Inh,TEC,7%
same,%Inh,TESK1,3%
same,%Inh,TGFBR1; [1],0%
same,%Inh,TGFBR2,0%
same,%Inh,TIE1,0%
same,%Inh,TIE2,52%
same,%Inh,TLK1,0%
same,%Inh,TLK2,8%
same,%Inh,TNIK,0%
same,%Inh,TNK1,0%
same,%Inh,TNK2,0%
same,%Inh,TNNI3K,0%
same,%Inh,TRKA,0%
same,%Inh,TRKB,0%
Clc1ccc(-c2cc(-c3c[nH]nc3-c3ccccn3)ccn2)cc1 [GW681251],%Inh,SgK110,0%
same,%Inh,TAK1,0%
same,%Inh,TAOK1,0%
same,%Inh,TAOK2,0%
same,%Inh,TAOK3,0%
same,%Inh,TBK1,0%
same,%Inh,TEC,0%
same,%Inh,TESK1,12%
same,%Inh,TGFBR1; 1 µM,79%
same,%Inh,TGFBR2,85%
same,%Inh,TIE1,33%
same,%Inh,TIE2,0%
same,%Inh,TLK1,0%
same,%Inh,TLK2,0%
same,%Inh,TNIK,80%
same,%Inh,TNK1,0%
same,%Inh,TNK2,0%
same,%Inh,TNNI3K,17%
same,%Inh,TRKA,0%
same,%Inh,TRKB,0%
O=C(c1ccc(-c2cc(-c3c[nH]nc3-c3ccccn3)ccn2)cc1)N1CCCC1 [GW792479],%Inh,SgK110,6%
same,%Inh,TAK1,0%
same,%Inh,TAOK1,0%
same,%Inh,TAOK2,45%
same,%Inh,TAOK3,0%
same,%Inh,TBK1,59%
same,%Inh,TEC,8%
same,%Inh,TESK1,20%
same,%Inh,TGFBR1; 1 µM,93.6%
same,%Inh,TGFBR2,39%
same,%Inh,TIE1,0%
same,%Inh,TIE2,27%
same,%Inh,TLK1,0%
same,%Inh,TLK2,0%
same,%Inh,TNIK,48%
same,%Inh,TNK1,21%
same,%Inh,TNK2,0%
same,%Inh,TNNI3K,0%
same,%Inh,TRKA,0%
same,%Inh,TRKB,0%
